# Results published in PubChem BioAssay (NCI).
# Several values for one entry are separate records, joined by “and”; a condition that tells them apart may be missing. Equal entries are not always repeated. About 83,000 compounds went through this panel and 20% of them were active in at least one assay; those are over-represented in the sample as a whole.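 Assay: single dose, 48 h. Readout: percent growth (0 = no net growth; negative = cell death). Active: <10.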 Activity calls are given as the source filed them.
# System: TK-10 renal
# Test: NCI-60 one-dose screen, 48 h (100 = growth as untreated, 0 = no growth, -100 = all killed)
# Settings: 10 µM unless noted
row,SMILES,growth
1,COc1cc2oc3c(c(=O)c2c(O)c1/C=C/C(C)C)CCC(C)(C)Oc1cc(O)ccc1-3,35% [100 µM] (inactive) and -96.5% [100 µM] (active)
2,CC(C)=CC(O)C/C(C)=C/CC/C(C)=C/CCC1(C)C(CCCO)/C(=C(/C)C=O)CCC1(C)O (stereo not given),49.7% [100 µM] (inactive) and 9.22% [100 µM] (active)
3,CC/C(Cl)=N\OC(=O)Nc1ccc(OC)cc1,-100% [100 µM] (active)
4,CC(=O)c1ccc(NC(=O)/C(CC(=O)/C=C/c2ccccc2)=N/NC(N)=S)cc1,125% [100 µM] (inactive) and 43.7% [100 µM] (inactive)
5,CC1CC2(OC2C)C(=O)OC2CCN(C)C/C=C(/COC(=O)C1(C)O)C2=O (stereo not given),97.2% [100 µM] (inactive) and 101% [100 µM] (inactive)
6,Cc1ccc2c(sc(-c3ccc4c(c3)sc(-c3ccc5c(c3)sc(-c3ccc(N(C)C)cc3)[n+]5C)[n+]4C)[n+]2C)c1S(=O)(=O)O (tested in a mixture with another compound),106% [100 µM] (inactive) and 47.3% [100 µM] (inactive)
7,CC(C)/C(Cl)=N/OC(=O)Nc1cccc(C(F)(F)F)c1,-100% [100 µM] (active)
8,C=C(CCC(C(=O)O)C1CCC2(C)C3=C(CCC12C)C1(C)CCC(O)C(C)(C)C1CC3)C(C)C (stereo not given),-54.9% [100 µM] (active) and -100% [100 µM] (active)
9,N#Cc1nc(C(F)(F)F)oc1N,79% [100 µM] (inactive) and 98.6% [100 µM] (inactive)
10,COc1ccccc1-c1n[nH]c(-c2ccccc2O)n1,84.4% [100 µM] (inactive) and 32.7% [100 µM] (inactive)
11,N#Cc1nc(-c2cccc(-c3nc(C#N)c(N)o3)n2)oc1N,96.3% [100 µM] (inactive) and 84.9% [100 µM] (inactive)
12,CC1(C)S[C@H](CN)N[C@H]1C(=O)OC(c1ccccc1)c1ccccc1,49% [100 µM] (inactive) and -32.5% [100 µM] (active)
13,CCCCCCCCCC(=O)CC(=O)c1c(O)cc(O)cc1O,-1.86% [75 µM] (active) and 10% [75 µM] (inactive)
14,CC(=Nc1ccncc1)C(C)=Nc1ccncc1,-74.8% [100 µM] (active) and -52.5% [100 µM] (active)
15,C=C1C(=O)O[C@@H]2C[C@@]3(C)CC(=O)C=C(C)[C@@H]3C[C@H]12,-87.6% [100 µM] (active) and -78.7% [100 µM] (active)
